Experimental data from PubChem BioAssay AID1259240 (Keith Lab, Institute of Cancer Science, University of …, 2017).
Unmarked numbers belong to inactive results. Calls of active or inactive are those of the source. Rule as the data show it: active = fold change mostly below about -2 (no sharp cut-off); inactive = mostly above about -1.8.

Assay: TERT promoter activity modulators, primary screen, cell-based, luciferase reporter, human (AID 1259240)
Settings: A2780 TERT promoter luciferase reporter, 16 h; at 20 µM, fold versus average of vehicle-only wells

| SMILES | fold change | outcome |
| --- | --- | --- |
| COc1cc2c(cc1OC)C(c1ccc(C)c(Br)c1)CC(=O)N2 (stereo not given) | -1.04 | – |
| CCN1CCN(C(=O)c2cc3c(=O)[nH]c4ccccc4c3n2C)CC1 | 1.05 | – |
| Cc1cc2[nH]c(=O)c(CCO)c(C)n2n1 | – | inactive |
| CN(Cc1ccco1)C(=O)c1ccc(CNc2c(N3CCCCC3)c(=O)c2=O)cc1 | -1.11 | – |
| Cc1cc(=O)[nH]c(SCC(=O)c2c[nH]c3ccccc23)n1 | – | inactive |
| CC(C)OCCCNc1nc(-c2ccccc2)nc2ccccc12 | -1.24 | – |
| Cc1noc(C(=O)N2CCN(c3ccccc3)CC2)c1Cl | -1.23 | – |
| COc1ccc(N2CCN(c3ccc4nnc(C)n4n3)CC2)cc1 | -1.14 | – |
| COC(=O)C1Cc2cc(OC)c(OC)cc2C(Cc2ccc(OC)c(OC)c2)=N1 (stereo not given) | -1.78 | – |
| CN(C)CCN1C(=O)C(=O)/C(=C(\O)c2ccc(F)cc2)C12C(=O)N(C)c1ccccc12 (stereo not given) | -1.34 | – |
| O=C1Nc2ccccc2N(O)N1c1cc(-c2cccc(Cl)c2)no1 | 1.45 | – |
| O=C(Nc1ccc2snnc2c1)Nc1ccccc1Cl | -1.86 | – |
| O=S(=O)(NCc1ccc2c(c1)OCO2)c1cccc2cccnc12 | -1.35 | – |
| O=C(Cn1ncc2c3ccccc3n(Cc3ccccc3)c2c1=O)N1CCCC1 | -1.21 | – |
| Cc1cc(C)cc(NC2=C(N3CCOCC3)C(=O)c3ccccc3C2=O)c1 | -1.02 | – |
| Cc1cc(C)cc(CC(CC(=O)Nc2nccs2)C(=O)Nc2nccs2)c1 (stereo not given) | 1.18 | – |
| CCOC(=O)C1=C(CS(=O)(=O)c2ccc(Cl)cc2)NC(=O)NC1c1ccc(F)cc1 (stereo not given) | 1.41 | – |
| Cc1ccc2nc(NC3=NCN(Cc4ccco4)CN3)nc(C)c2c1 | 1 | – |
| O=C(CSc1nc(-c2ccco2)cc(C(F)(F)F)n1)NCC1CCCO1 (stereo not given) | -1.44 | – |
| O=C(Cn1ncc2c3ccccc3n(Cc3ccccc3)c2c1=O)N1CCOCC1 | -1.17 | – |

| SMILES | fold change | outcome |
| --- | --- | --- |
| CN(C)CCNC(=O)C(=O)Nc1ccc2nc3n(c(=O)c2c1)CCCCC3 | 1.06 | – |
| O=C(NC1CCCC1)C1CCC(CNS(=O)(=O)c2cccc3nsnc23)CC1 (stereo not given) | -1.64 | – |
| Cc1ccc(Cn2ccc(NC(=O)c3noc(C(C)C)c3[N+](=O)[O-])n2)cc1 | -2.42 (active) | – |
| Cc1cccc(C(=O)N2N=C(c3ccc(NS(C)(=O)=O)cc3)CC2c2ccco2)c1 (stereo not given) | 1.31 | – |
| c1ccc2c(c1)OCC(CNc1nnc(Cc3ccncc3)c3ccccc13)O2 (stereo not given) | -1.37 | – |
| COc1cc(OC)c(-c2nc(-c3cccnc3)no2)cc1OC | 1.51 | – |
| COc1cc(NC(=O)Nc2ccc3snnc3c2)cc(OC)c1OC | -1.49 | – |
| CCc1ccc2[nH]cc(S(=O)(=O)c3ccc(F)cc3)c(=O)c2c1 | -1.48 | – |
| Cc1csc(NC(=O)C2CCCN(S(=O)(=O)c3c(C)[nH]c(=O)[nH]c3=O)C2)n1 (stereo not given) | -1.1 | – |
| O=C(CCN1C(=O)c2ccccc2S1(=O)=O)Nc1cccc(Br)c1 | 1.01 | – |
| CN(C)c1nc(C(N)=O)nc(N2CCOCC2)n1 | 1.62 | – |
| O=C1Nc2ccccc2/C1=C\c1cn(Cc2ccccc2F)c2ccccc12 | -1.04 | – |
| O=C(CCCc1nnc2n3nc(-c4ccccc4)nc3c3ccccc3n12)NCC1CCCO1 (stereo not given) | 1.2 | – |
| Cn1c(=O)c2c(SCC(=O)Nc3ccccc3F)nc(-c3cccs3)nc2n(C)c1=O | 1.46 | – |
| CN(CC(=O)NCc1ccco1)S(=O)(=O)c1ccc2c(c1)c(=O)n(C)c(=O)n2C | -1.15 | – |
| Cc1ccc(N2CCN(c3cc(C)nc4ncnn34)CC2)c(C)c1 | -1.38 | – |
| O=C(O)CN1C(=O)/C(=C\c2ccc(-c3ccccc3)o2)SC1=S | -1.88 | – |
| CN1CCN(CCCNC(=O)Cn2ncc3c4ccccc4n(C)c3c2=O)CC1 | -1.07 | – |
| NC(=O)c1c(NC(=O)c2csc3c2CCCC3)sc2c1CCCC2 | -1.89 | – |
| COc1ccccc1/C=C/C=c1\sc2nc(-c3ccco3)nn2c1=O | 1.41 | – |
